PubChem BioAssay (NCI)
About 83,000 compounds went through this panel and 20% of them were active in at least one assay; those are over-represented in the sample as a whole.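 Single-concentration screen, 48 h exposure, 96-well plates. Endpoint: percent growth. Below 10 = active.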 Values without a mark were called inactive. The source made the active and inactive calls.

Assays:
Assay in all cases: NCI-60 one-dose screen, 48 h (100 = growth as untreated, 0 = no growth, -100 = all killed)
SR leukemia = conditions: 10 µM unless noted
RPMI-8226 leukemia = conditions: 10 µM
OVCAR-8 ovarian = conditions: 10 µM unless noted
OVCAR-5 ovarian = conditions: 10 µM unless noted
OVCAR-4 ovarian = conditions: 10 µM unless noted
SK-OV-3 ovarian = conditions: 10 µM
IGROV1 ovarian = conditions: 10 µM unless noted
OVCAR-3 ovarian = conditions: 10 µM unless noted
HS 578T breast = conditions: 10 µM unless noted
NCI/ADR-RES ovarian = conditions: 10 µM unless noted
T-47D breast = conditions: 10 µM
BT-549 breast = conditions: 10 µM unless noted
MDA-MB-435 melanoma = conditions: 10 µM unless noted
SW-620 colon = conditions: 10 µM unless noted
MCF7 breast = conditions: 10 µM unless noted
HCT-116 colon = conditions: 10 µM unless noted
HCC-2998 colon = conditions: 10 µM unless noted
KM12 colon = conditions: 10 µM unless noted

For `COc1ccc(-c2c3c(N)c4c(nc3nc3c2c(C)nn3-c2ccccc2)CCCCC4)cc1`, the growth (SR leukemia) was 54.1%, the growth (RPMI-8226 leukemia) was -4.18% (active) and the growth (OVCAR-8 ovarian) was 83.2%. It also gave a growth (OVCAR-5 ovarian) of 86.3%, a growth (OVCAR-4 ovarian) of 67.8% and a growth (SK-OV-3 ovarian) of 85.6%. For the same compound, the growth (IGROV1 ovarian) was 86.7%, the growth (OVCAR-3 ovarian) was 72.6% and the growth (HS 578T breast) was 101%. The growth (NCI/ADR-RES ovarian) was 86.9%, the growth (T-47D breast) was 61.2% and the growth (BT-549 breast) was 80.9%. For the same compound, the growth (MDA-MB-435 melanoma) was 78.8%, the growth (SW-620 colon) was 83.5% and the growth (MCF7 breast) was 62.8%. For the same compound, the growth (HCT-116 colon) was 27.9%, the growth (HCC-2998 colon) was 86.6% and the growth (KM12 colon) was 84.2%.

Work on `CCOC(=O)C(CC(c1ccccc1)N1CCCCC1)[N+](=O)[O-]` (configuration not stated) yielded a growth (SR leukemia) of 77.7%, a growth (RPMI-8226 leukemia) of 57.9% and a growth (OVCAR-8 ovarian) of 87.1%. The growth (OVCAR-5 ovarian) was 104%, the growth (OVCAR-4 ovarian) was 96.5% and the growth (SK-OV-3 ovarian) was 97.7%. The growth (IGROV1 ovarian) was 76.3%, the growth (OVCAR-3 ovarian) was 53.3% and the growth (HS 578T breast) was 98.6%. For the same compound, the growth (NCI/ADR-RES ovarian) was 61.4%, the growth (T-47D breast) was 59.1% and the growth (BT-549 breast) was 94.8%. For the same compound, the growth (MDA-MB-435 melanoma) was 93.7%, the growth (SW-620 colon) was 84.9% and the growth (MCF7 breast) was 63.3%. It also gave a growth (HCT-116 colon) of 54.8%, a growth (HCC-2998 colon) of 108% and a growth (KM12 colon) of 37.8%.

`CC(C)(C)[Si](C)(C)OC1[C@@H](O[Si](C)(C)C(C)(C)C)[C@@H](CNC(=O)NC(=O)C(F)(F)F)O[C@H]1n1cnc2c(NC(=O)Nc3ccccc3)ncnc21` (some centres not stated) was tested, and the growth (SR leukemia) was -41.9% (active), the growth (RPMI-8226 leukemia) was 4.89% (active) and the growth (OVCAR-8 ovarian) was 82%. The growth (OVCAR-5 ovarian) was 88.8%, the growth (OVCAR-4 ovarian) was 78.4% and the growth (SK-OV-3 ovarian) was 89.7%. The growth (IGROV1 ovarian) was 71.2%, the growth (OVCAR-3 ovarian) was -54.1% (active) and the growth (HS 578T breast) was 49.5%. For the same compound, the growth (NCI/ADR-RES ovarian) was 85.5%, the growth (T-47D breast) was 85.5% and the growth (BT-549 breast) was 96%. The growth (MDA-MB-435 melanoma) was -4.83% (active), the growth (SW-620 colon) was 71.2% and the growth (MCF7 breast) was 48.3%. The growth (HCT-116 colon) was 57.2%, the growth (HCC-2998 colon) was 79.3% and the growth (KM12 colon) was 24%.

For `COc1ccc(Nc2nc(NCCNc3ccnc4cc(Cl)ccc34)nc(N3CCOCC3)n2)cc1`, the growth (SR leukemia) was 7.72% (active), the growth (RPMI-8226 leukemia) was 45.9% and the growth (OVCAR-8 ovarian) was 71.4%. For the same compound, the growth (OVCAR-5 ovarian) was 130%, the growth (OVCAR-4 ovarian) was 81.3% and the growth (SK-OV-3 ovarian) was 100%. The growth (IGROV1 ovarian) was 72.8%, the growth (OVCAR-3 ovarian) was 73.4% and the growth (HS 578T breast) was 66.3%. It also gave a growth (NCI/ADR-RES ovarian) of 76.2%, a growth (T-47D breast) of 110% and a growth (BT-549 breast) of 83.7%. It also gave a growth (MDA-MB-435 melanoma) of 11.1%, a growth (SW-620 colon) of 27.2% and a growth (MCF7 breast) of 56.2%. For the same compound, the growth (HCT-116 colon) was 41.8%, the growth (HCC-2998 colon) was 0.682% (active) and the growth (KM12 colon) was 51.5%.

`COc1cc(C2=NN(c3ccc(S(N)(=O)=O)cc3)C(c3ccc(Cl)cc3)C2)cc(OC)c1OC` (configuration not stated) was tested, and the growth (SR leukemia) was 17.5%, the growth (RPMI-8226 leukemia) was -5.03% (active) and the growth (OVCAR-8 ovarian) was 40%. For the same compound, the growth (OVCAR-5 ovarian) was 77.5%, the growth (OVCAR-4 ovarian) was 42.4% and the growth (SK-OV-3 ovarian) was 77.9%. It also gave a growth (IGROV1 ovarian) of 60.9%, a growth (OVCAR-3 ovarian) of 47.1% and a growth (HS 578T breast) of 58.4%. For the same compound, the growth (NCI/ADR-RES ovarian) was 37.5%, the growth (T-47D breast) was 20.4% and the growth (BT-549 breast) was 57.9%. For the same compound, the growth (MDA-MB-435 melanoma) was 29.2%, the growth (SW-620 colon) was 44.3% and the growth (MCF7 breast) was 25.2%. For the same compound, the growth (HCT-116 colon) was 23.2%, the growth (HCC-2998 colon) was 45.9% and the growth (KM12 colon) was 37.6%.

In the case of `O=C1CN2CCC1C/C2=C\c1ccnc2c(Cl)cccc12` (configuration not stated), the growth (SR leukemia) is reported as -24% (active), the growth (RPMI-8226 leukemia) is reported as 62.2% and the growth (OVCAR-8 ovarian) is reported as 99.4%. The growth (OVCAR-5 ovarian) was 103%, the growth (OVCAR-4 ovarian) was 93.6% and the growth (SK-OV-3 ovarian) was 94.1%. It also gave a growth (IGROV1 ovarian) of 95.3%, a growth (OVCAR-3 ovarian) of 123% and a growth (HS 578T breast) of 219%. It also gave a growth (NCI/ADR-RES ovarian) of 101%, a growth (T-47D breast) of 93.6% and a growth (BT-549 breast) of 108%. The growth (MDA-MB-435 melanoma) was 101%, the growth (SW-620 colon) was 101% and the growth (MCF7 breast) was 45.7%. The growth (HCT-116 colon) was 98.5%, the growth (HCC-2998 colon) was 102% and the growth (KM12 colon) was 101%.

`Brc1ccc(SCN(CSc2ccc(Br)cc2)Cc2ccccc2)cc1` was tested, and the growth (SR leukemia) was 34.6%, the growth (RPMI-8226 leukemia) was 36.3% and the growth (OVCAR-8 ovarian) was 74.4%. The growth (OVCAR-5 ovarian) was 90.1%, the growth (OVCAR-4 ovarian) was 75.5% and the growth (SK-OV-3 ovarian) was 93.9%. For the same compound, the growth (IGROV1 ovarian) was 35.6%, the growth (OVCAR-3 ovarian) was 91.6% and the growth (HS 578T breast) was 88.1%. The growth (NCI/ADR-RES ovarian) was 73.4%, the growth (T-47D breast) was 84.7% and the growth (BT-549 breast) was -15.2% (active). For the same compound, the growth (MDA-MB-435 melanoma) was 75.8%, the growth (SW-620 colon) was 102% and the growth (MCF7 breast) was 66.2%. For the same compound, the growth (HCT-116 colon) was 57.8%, the growth (HCC-2998 colon) was 113% and the growth (KM12 colon) was 43.2%.

For `CCOC(=O)C1=C(C)N2C(=NC3=C(CCCC/C3=C\c3cc(OC)c(OC)c(OC)c3)C2c2cc(OC)c(OC)c(OC)c2)S1` (configuration not stated), the growth (SR leukemia) was 47.4%, the growth (RPMI-8226 leukemia) was 32.7% and the growth (OVCAR-8 ovarian) was 63.6%. For the same compound, the growth (OVCAR-5 ovarian) was 85.6%, the growth (OVCAR-4 ovarian) was 69.3% and the growth (SK-OV-3 ovarian) was 77.8%. It also gave a growth (IGROV1 ovarian) of 71.6%, a growth (OVCAR-3 ovarian) of 64.5% and a growth (HS 578T breast) of 96.1%. It also gave a growth (NCI/ADR-RES ovarian) of 62.1%, a growth (T-47D breast) of 45.9% and a growth (BT-549 breast) of 55.1%. For the same compound, the growth (MDA-MB-435 melanoma) was 68.4%, the growth (SW-620 colon) was 82.5% and the growth (MCF7 breast) was 60.9%. It also gave a growth (HCT-116 colon) of 68%, a growth (HCC-2998 colon) of 85% and a growth (KM12 colon) of 67.5%.

In the case of `Cc1nc2cc(Nc3nc(NCCN)nc(Nc4ccc(F)cc4)n3)ccc2n1Cc1ccccc1`, the growth (SR leukemia) is reported as -26.5% (active), the growth (RPMI-8226 leukemia) is reported as -45% (active) and the growth (OVCAR-8 ovarian) is reported as 89.1%. It also gave a growth (OVCAR-5 ovarian) of 106%, a growth (OVCAR-4 ovarian) of 77% and a growth (SK-OV-3 ovarian) of 95.5%. For the same compound, the growth (IGROV1 ovarian) was 81.4%, the growth (OVCAR-3 ovarian) was 86.7% and the growth (HS 578T breast) was 102%. For the same compound, the growth (NCI/ADR-RES ovarian) was 103%, the growth (T-47D breast) was 69.1% and the growth (BT-549 breast) was 90%. It also gave a growth (MDA-MB-435 melanoma) of 80.4%, a growth (SW-620 colon) of 73.9% and a growth (MCF7 breast) of 68.8%. The growth (HCT-116 colon) was 60.3%, the growth (HCC-2998 colon) was 70.6% and the growth (KM12 colon) was 70.6%.
